36 compounds from PubChem BioAssay can be followed below.

The structures appear in SMILES notation.

For this test, the target named is Torsin-1A-interacting protein 2 (Homo sapiens) (UniProt Q8NFQ8). Nature of the test: LULL1 binders on small-molecule microarray, primary screen, cell lysate, human LULL1 lysate, 635/667 nm fluorescence (AID 1092).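 Further: probe is lysate of COS7 cells overexpressing human LULL1; score merges per-feature 667 nm fluorescence with signal-to-noise.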 The conditions noted are these: hLULL1 lysate binding, 635 nm fluorescence, higher = more signal.
Chain of Torsin-1A-interacting protein 2 (Homo sapiens) (Q8NFQ8 whole entry, looked up): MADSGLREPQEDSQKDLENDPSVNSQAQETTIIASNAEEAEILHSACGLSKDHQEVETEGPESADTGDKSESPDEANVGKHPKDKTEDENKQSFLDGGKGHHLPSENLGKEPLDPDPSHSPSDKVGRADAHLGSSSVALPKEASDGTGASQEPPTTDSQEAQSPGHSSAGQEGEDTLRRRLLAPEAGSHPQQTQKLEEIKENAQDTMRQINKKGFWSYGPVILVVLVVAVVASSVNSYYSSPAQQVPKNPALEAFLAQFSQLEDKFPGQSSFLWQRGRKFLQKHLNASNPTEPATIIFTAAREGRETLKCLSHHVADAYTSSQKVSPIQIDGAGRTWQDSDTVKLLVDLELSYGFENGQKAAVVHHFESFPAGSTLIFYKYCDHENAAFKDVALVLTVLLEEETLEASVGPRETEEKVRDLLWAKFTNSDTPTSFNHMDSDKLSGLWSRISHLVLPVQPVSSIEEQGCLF
The compound `COc1ccc(C(O)C2C=CC3C(=O)N(c4ccccc4)C(=O)C3N2Nc2ccc(C#N)cc2)c2ccccc12` (stereo unspecified) yielded a composite z-score of 3.38.
`COCCOC(=O)N1C(=O)[C@@]2(c3ccccc31)[C@H](C(=O)N1CCN(c3ncccn3)CC1)[C@H]1C(=O)O[C@H](c3ccccc3)[C@H](c3ccccc3)N1[C@@H]2c1ccc(OCCO)cc1` showed a composite z-score of 2.56.
Next, `CC=CC(O)C1C=CC2C(=O)N(c3ccccc3)C(=O)C2N1Nc1ccccc1` (stereo unspecified): 3.33; `Cc1ccc(S[C@]2(C(=O)NCC(F)(F)F)CC(=O)N(Cc3ccccc3)[C@@H]2c2ccc(CO)cc2)cc1`: 2.06.
Next, `[N-]=[N+]=Nc1ccccc1C[C@@]1(C(=O)O)N=C(c2ccc(OCCCO)cc2)O[C@@H]1c1ccccc1`: 3.43; `COCCCNC(=O)[C@]1(Cc2ccccc2CN=[N+]=[N-])N=C(c2ccc(OCCCO)cc2)O[C@@H]1c1ccccc1`: 2.67.
Next, `CC(C)OC(=O)CC(=O)CC(O)c1cccc(C#N)c1` (stereo unspecified): 2.15; `CCCC=C(CCC)[C@@H](NP(=O)(c1ccccc1)c1ccccc1)c1ccc(C(F)(F)F)cc1`: 1.01; `CCCN1C(=O)[C@]2(Cc3ccccc3)N=C(c3ccc(OCCCO)cc3)O[C@@H]2c2ccccc21`: 3.26.
For `C[C@]12C(=O)N(CCCCCCO)[C@@H]3C(=O)N(c4ccc(Cl)cc4)CC=CC31O[C@@H]1/C=C\CCCOC(=O)C12` (stereo partly specified), the composite z-score is 3.27.
Turning to `COCCOC(=O)N1C(=O)[C@@]2(c3ccccc31)[C@H](c1ccc(OCCO)cc1)N1[C@H](c3ccccc3)[C@H](c3ccccc3)OC(=O)[C@H]1[C@@H]2C(=O)Nc1nc2ccccc2s1`, the composite z-score is 3.13.
As for `C=CCN1Cc2ccccc2C[C@@]2(N=C(c3ccc(OCCCO)cc3)O[C@H]2c2ccccc2)C1=O`, the figure is 3.13; as for `CN(C)CCCCNC(=O)[C@H]1C[C@H]2C(=O)N3CCC[C@H]3C(=O)N2[C@H]1c1ccc(O)cc1`, 0.391; as for `COC1(C)CN(Cc2ccccc2Br)[C@H](/C=C/c2ccccc2)[C@H](Cc2ccccc2)O1` (stereo partly specified), -0.92.
Next, `COc1cc(OC)c(C(O)C2C=CC3C(=O)N(c4ccccc4)C(=O)C3N2Nc2ccc(C#N)cc2)cc1Br` (stereo unspecified): 2.64; `O=C(O)[C@]1(Cc2ccccc2)N=C(c2ccc(OCCCO)cc2)O[C@@H]1c1ccccc1`: 1.55.
Next, `O=C1c2ccccc2[C@@]2(Cc3ccccc3N(C3CC3)C2=O)[C@H](c2ccc(CO)cc2)N1C1CCCCC1`: 1.79.
In turn, `COCCOC(=O)N1C(=O)[C@@]2(c3cc(C#CCC(C(=O)OC)C(=O)OC)ccc31)[C@H](c1ccc(OCCO)cc1)N1[C@H](c3ccccc3)[C@H](c3ccccc3)OC(=O)[C@H]1[C@@H]2C(=O)N1CCN(c2ncccn2)CC1` gave a composite z-score of 3.17.
Turning to `O=C1O[C@@H](c2ccccc2)[C@@H](c2ccccc2)N2[C@@H](c3ccccc3OCCO)[C@]3(C(=O)Nc4ccc(C#CCCO)cc43)[C@@H](C(=O)N3CCN(c4ncccn4)CC3)[C@H]12`, the composite z-score was determined as 2.93.
Next, `COc1cc(CO)cc(I)c1O[C@H]1C=C(C(=O)NCCO)C[C@@H](N(CC2CCCCC2)C(=O)c2ccc(C(F)(F)F)cc2)[C@@H]1O`: 1.89; `Cc1c(NC(=O)/C(C#N)=C/C=C/c2ccccc2[N+](=O)[O-])c(=O)n(-c2ccccc2)n1C`: 1.85.
Next, `CCC[C@@H]1C[C@@]1(CCC)[C@@H](NP(=O)(c1ccccc1)c1ccccc1)c1ccc(Cl)cc1`: 0.334.
Next, `C=CCN1C(=O)[C@]2(CC=C)N=C(c3ccc(OCCCO)cc3)O[C@@H]2c2ccccc21`: 3.13; `O=C1c2ccccc2[C@](Cc2ccccc2I)(C(=O)NCCN2CCOCC2)[C@H](c2ccc(CO)cc2)N1Cc1ccccc1`: 2.8.
With `COC(=O)[C@@]1(Cc2ccc(F)cc2)[C@H]2c3cc(C(=O)N4CCCC4)n(CCc4c[nH]c5ccc(OC)cc45)c3C[C@H]2CN1C(=O)c1ccccc1`, the composite z-score is 3.37.
Next, `O=C1c2ccccc2[C@](Cc2ccccc2I)(C(=O)NCc2ccccc2)[C@H](c2ccc(CO)cc2)N1C1CCCCC1`: 1.78; `COCC(=C=CC[C@H](O)c1cccc(OCCO)c1)C[C@H](O)c1ccccn1`: 1.88; `CN1C2C=C(CCCO)C(C3C(=O)N(C(N)=O)C(=O)C32)C1c1cccs1` (stereo unspecified): 0.502.
`CN(C)CCCNC(=O)[C@@H]1c2ccccc2C(=O)N(Cc2ccc(OC(F)(F)F)cc2)[C@H]1c1ccc(CO)cc1`: the composite z-score amounted to 2.22.
Next, `CC(C)(C)OC(=O)CC[C@]1(C(=O)NCCN2CCOCC2)N=C(c2ccc(OCCCO)cc2)O[C@H]1c1ccccc1`: 3.23; `CC(C)CNC(=O)[C@@H]1c2ccccc2C(=O)N(Cc2cc(F)cc(C(F)(F)F)c2)[C@H]1c1ccc(CO)cc1`: 1.73; `C=C(/C(=C/C[C@@H](OC(=O)c1ccncc1)c1ccc(OCCO)cc1)c1cc(C(=O)OC)ccc1OC)C(C)C`: 1.32.
As for `C=C(CCCC)/C(=C/C[C@@H](OC(=O)c1ccncc1)c1cccc(OCCO)c1)c1cnc2ccccc2c1`, the figure is 1.52; as for `C=CCOC(=O)[C@H]1[C@@H]2C(=O)O[C@@H](c3ccccc3)[C@@H](c3ccccc3)N2[C@@H](c2ccc(OCCOC(=O)[C@H]3C[C@H]4C(=O)N[C@@H](Cc5ccccc5)C(=O)N4[C@H]3c3cccc(OCCO)c3)cc2)[C@]12C(=O)Nc1ccc(I)cc12`, 2.36; as for `Cc1ccc(S[C@]2(C(=O)NC3CC3)CC(=O)N(Cc3ccccc3Cl)[C@@H]2c2ccc(CO)cc2I)cc1`, 3.22.
For `C[C@@H]1ON(c2ccc(C(=O)OC(C)(C)C)cc2)[C@H](c2ccc(Br)cc2)[C@H]1C(=O)N1C(=O)OC[C@H]1Cc1ccccc1`, the composite z-score was 2.22.
